Assay [1] can be described thus: HepG2 liver cancer cell viability effects, profiling panel, resazurin fluorescence, 24 h, PK04 Diversity Set (AID 1172). To be noted: higher = more signal. A general note: Alamar Blue is a resazurin reagent that responds to reducing activity.
Assay [2] in a line: basal S. cerevisiae growth modulation, no modifier, primary screen, OD600, strain BY4716, 24 h, basal condition (AID 1173). The following applies: OD600, 24 h, higher = more signal, called active from +8 up or from −8 down.
Assay [3] in a line: MM1S myeloma cell viability, profiling panel, resazurin fluorescence, basal, 24 h, PK04 Diversity Set (AID 1174). To be noted: higher = more signal, called active from +8 up or from −8 down.
Assay [4] concerns the target Dihydroorotate dehydrogenase (quinone), mitochondrial (Plasmodium falciparum (isolate 3D7)) (UniProt Q08210). In words: PfDHODH enzyme inhibitors, primary screen, biochemical, C-terminal His tag, absorbance 600 nm (AID 1175).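 Also: recombinant parasite enzyme with a five histidine tag at its C terminus.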 The following applies: DCIP absorbance 600 nm, higher = more signal, called active from +8 up or from −8 down.
The nature of assay [5]: P. aeruginosa biofilm formation inhibitors, primary screen, strain PAO1, LB-PBS medium, absorbance 600 nm (AID 1176). The following applies: P. aeruginosa PAO1 growth/biofilm, A600, 12 h; higher = more signal.
A short description of assay [6]: S. cerevisiae RM11-1a growth modifiers, primary screen, strain RM11-1a, OD600, basal, 24 h (AID 1177).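 Also: cultures grown under basal conditions with no added stressor.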 The following applies: OD600, 24 h, higher = more signal, called active from +8 up or from −8 down.
A short description of assay [7]: E. coli acrAB mutant growth effects, primary screen, E. coli filamentation inducers, strain DRC39, OD650, 24 h (AID 1178).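 Also: growth measured as culture turbidity by optical density at 650 nm.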 The following applies: higher = more signal, called active from +8 up or from −8 down.
Assay [8] can be described thus: E. coli acrAB mutant growth effects, primary screen, E. coli filamentation inducers, strain DRC39, OD650, 48 h (AID 1179).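 Also: screen aims at cell division blockers that make cells filament.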 To be noted: E. coli DRC39 delta-acrAB growth, higher = more signal, called active from +8 up or from −8 down.
The nature of assay [9]: RPMI8226 myeloma cell viability, profiling panel, resazurin fluorescence, basal, 24 h, PK04 Diversity Set (AID 1180).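 Also: RPMI8826 multiple myeloma cell line at 5000 cells per well.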 To be noted: higher = more signal.
Assay [10] concerns the target E3 ubiquitin-protein ligase XIAP (Homo sapiens) (UniProt P98170). In words: XIAP binders, primary screen, biophysical, small-molecule microarray, fluorescence 635 nm (AID 1181).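 Also: score merges 667 nm emission and signal to noise over triplicate slides.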 To be noted: small-molecule microarray binding, higher = more signal.
The subject of assay [11] is XIP peptide (Xip251-270) binding. In words: small-molecule binders of XIP peptide, primary screen, biochemical, small-molecule microarray, fluorescence 635/667 nm, 0.1 µg/mL protein (AID 1182). The following applies: fluorescent protein binding, 635 nm, higher = more signal, called active from +8 up or from −8 down.
The test system of another assay is XIP peptide (Xip251-270). The experiment in a line: small-molecule binders of XIP peptide, primary screen, biochemical, small-molecule microarray, fluorescence 635/667 nm, 0.5 µg/mL protein (AID 1183). The following applies: small-molecule microarray binding, fluorescence 635 nm; higher = more signal.
The nature of assay [12]: Plasmodium falciparum growth inhibition, primary screen, strain 3D7, DAPI fluorescence, 100 nL (AID 1184).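 Also: parasites grown inside human red blood cells in medium with human serum.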 To be noted: P. falciparum 3D7 growth, 3 d, higher = more signal.
The target of assay [13] is Homeobox protein Hox-A13 (Mus musculus) (UniProt Q62424). The experiment in a line: inhibitors of HoxA13-DNA binding, primary screen, biochemical, fluorescence polarization, labeled oligonucleotide (AID 1185). The following applies: 15 min, higher = more signal, called active from +8 up or from −8 down. For orientation: Polarisation of emitted light reports the rotation of a fluorescent probe.
Chain of Homeobox protein Hox-A13 (Mus musculus) (Q62424 whole entry, looked up): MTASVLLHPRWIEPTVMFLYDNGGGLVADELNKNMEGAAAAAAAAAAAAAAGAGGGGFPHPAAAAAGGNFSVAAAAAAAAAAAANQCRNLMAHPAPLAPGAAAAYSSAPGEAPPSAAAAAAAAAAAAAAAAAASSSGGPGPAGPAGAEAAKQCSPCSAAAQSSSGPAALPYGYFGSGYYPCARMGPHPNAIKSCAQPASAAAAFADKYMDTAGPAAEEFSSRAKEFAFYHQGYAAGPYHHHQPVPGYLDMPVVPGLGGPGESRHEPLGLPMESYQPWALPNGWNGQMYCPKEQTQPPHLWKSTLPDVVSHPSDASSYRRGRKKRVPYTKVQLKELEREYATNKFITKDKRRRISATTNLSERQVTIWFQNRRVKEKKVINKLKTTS

The nature of assay [14]: inhibitors of hydroxyurea-induced Chk1 phosphorylation, primary screen, imaging, HeLa, phospho-Chk1 antibody, percent positive cells (AID 1186). The following applies: hydroxyurea-induced phospho-Chk1 immunofluorescence imaging, higher = more signal.
The nature of assay [15]: inhibitors of hydroxyurea-induced Chk1 phosphorylation, primary screen, imaging, HeLa, phospho-Chk1 nuclear intensity (AID 1187). To be noted: hydroxyurea-induced phospho-Chk1 immunofluorescence imaging, higher = more signal.

The structures appear in SMILES notation. Active and inactive are the calls of the source. Unless noted, no rule for the calls is given here.

Chain of Dihydroorotate dehydrogenase (quinone), mitochondrial (Plasmodium falciparum (isolate 3D7)) (Q08210 whole entry, looked up): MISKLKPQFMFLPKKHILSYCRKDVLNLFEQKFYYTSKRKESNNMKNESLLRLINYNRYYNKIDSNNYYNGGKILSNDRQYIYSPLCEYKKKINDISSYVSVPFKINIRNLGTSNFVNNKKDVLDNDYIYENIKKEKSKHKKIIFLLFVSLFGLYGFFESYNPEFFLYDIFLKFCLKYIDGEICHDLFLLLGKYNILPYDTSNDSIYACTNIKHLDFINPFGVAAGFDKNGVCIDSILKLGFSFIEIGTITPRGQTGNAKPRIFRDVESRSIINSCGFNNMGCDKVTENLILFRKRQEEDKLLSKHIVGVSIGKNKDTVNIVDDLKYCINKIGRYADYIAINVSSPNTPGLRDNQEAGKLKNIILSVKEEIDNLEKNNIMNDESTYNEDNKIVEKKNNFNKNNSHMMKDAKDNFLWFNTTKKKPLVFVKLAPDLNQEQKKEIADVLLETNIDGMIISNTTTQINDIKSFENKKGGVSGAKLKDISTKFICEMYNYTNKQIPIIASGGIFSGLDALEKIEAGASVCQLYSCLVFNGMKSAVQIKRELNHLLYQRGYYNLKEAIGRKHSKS
Chain of E3 ubiquitin-protein ligase XIAP (Homo sapiens) (P98170 whole entry, looked up): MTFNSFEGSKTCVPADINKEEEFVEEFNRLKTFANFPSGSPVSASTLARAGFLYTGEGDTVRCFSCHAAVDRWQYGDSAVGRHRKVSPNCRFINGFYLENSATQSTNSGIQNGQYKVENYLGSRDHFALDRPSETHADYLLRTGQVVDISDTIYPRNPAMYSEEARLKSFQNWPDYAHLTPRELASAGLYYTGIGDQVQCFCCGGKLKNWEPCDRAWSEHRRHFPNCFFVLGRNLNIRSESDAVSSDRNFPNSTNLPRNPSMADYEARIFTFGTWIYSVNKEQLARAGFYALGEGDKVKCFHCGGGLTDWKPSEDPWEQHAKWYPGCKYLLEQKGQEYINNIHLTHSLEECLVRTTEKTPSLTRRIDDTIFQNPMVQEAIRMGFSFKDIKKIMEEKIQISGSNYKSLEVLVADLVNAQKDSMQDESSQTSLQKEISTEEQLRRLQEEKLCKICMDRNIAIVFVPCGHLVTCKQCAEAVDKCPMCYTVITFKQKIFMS

For the compound `COC(=O)[C@@]1(Cc2ccccc2)[C@H]2c3cc(C(=O)N4CCCC4)n(Cc4ccc(C(F)(F)F)nc4)c3C[C@H]2CN1C(=O)c1ccccc1`, the z-score in [1] was 0.0826; in assay [2], 1.18 (inactive); in assay [3], -0.335 (inactive); in [5], -0.374 (inactive); in [6], 0.151 (inactive); in assay [7], 0.018 (inactive). The z-score in assay [8] is -0.815 (inactive); in [9] it was -0.578; in [12] it was -1.11; in [13] it was -3.13 (inactive); in assay [14], -0.0659 (inactive); in assay [15] it was 0.114 (inactive). The composite z-score in assay [4] was -0.559 (inactive); in assay [10] it was 0.0558; in assay [11], -0.0699 (inactive); in the assay on XIP peptide (Xip251-270), 0.723.
`COCCOC(=O)N1C(=O)[C@@]2(c3ccccc31)[C@H](C(N)=O)[C@H]1C(=O)O[C@H](c3ccccc3)[C@H](c3ccccc3)N1[C@@H]2c1ccc(OCCO)cc1`: the z-score was 1.35 in assay [1]; 1.75 (inactive) in assay [2]; 0.671 (inactive) in assay [3]; -0.108 (inactive) in assay [5]; 1.96 (inactive) in assay [6]; 0.755 (inactive) in assay [7]. For the same compound, the z-score in [8] is 0.094 (inactive); in [9], 0.7; in [12] it was 0.0624; in [13] it was -4.49 (inactive); in [14] it was 0.114 (inactive); in assay [15] it was -0.0135 (inactive). For the same compound, the composite z-score in assay [4] is -0.525 (inactive); in assay [10], 0.109; in assay [11] it was 0.675 (inactive); in the assay with XIP peptide (Xip251-270), 0.638.
`[N-]=[N+]=NCc1ccccc1C[C@]1(C(=O)N2CCCCC2)N=C(c2ccc(OCCCO)cc2)O[C@H]1c1ccccc1`: the z-score in assay [1] is 0.116; in assay [2], 1.71 (inactive); in assay [3] it was -2.13 (inactive); in assay [5], -0.372 (inactive); in assay [6], 2.8 (inactive); in [7], 0.914 (inactive). In addition, the z-score in [8] is 1.23 (inactive); in assay [9], -5.14; in assay [12] it was -2.34; in [13] it was -4.35 (inactive); in assay [14], -0.527 (inactive); in [15], -0.286 (inactive). Besides, the composite z-score in assay [4] is 0.939 (inactive); in assay [10], 0.17; in assay [11], 0.404 (inactive); in the assay on XIP peptide (Xip251-270), 0.779.
Take `CC(C)C(=C=CC[C@@H](O)c1cccc(OCCO)c1)CCO`: the z-score is 0.545 in assay [1]; -1.15 (inactive) in assay [2]; 0.265 (inactive) in assay [3]; 0.2 (inactive) in assay [5]; 0.0632 (inactive) in [6]; 0.546 (inactive) in assay [7]. Moreover, the z-score is 0.423 (inactive) in [8]; 0.336 in [9]; -0.115 in assay [12]; -1.53 (inactive) in assay [13]; -0.19 (inactive) in assay [14]; 0.247 (inactive) in [15]. For the same compound, the composite z-score in assay [4] is -1.1 (inactive); in assay [10], -0.127; in assay [11], 0.202 (inactive); in the assay with XIP peptide (Xip251-270) it was 0.42.
As to `COc1ccc(NC(=O)O[C@H]2[C@H](OC(=O)Nc3ccc4c(c3)OCO4)[C@H](OC(=O)Nc3ccc4c(c3)OCO4)[C@@H](OC)O[C@@H]2CO)cc1`, the z-score in [1] was -0.637; in assay [2], 1.41 (inactive); in assay [3], -0.366 (inactive); in assay [5], 0.826 (inactive); in assay [6], 1.88 (inactive); in assay [7], 0.677 (inactive). Moreover, the z-score in assay [8] was 0.18 (inactive); in assay [9], -0.686; in assay [12], -2.24; in assay [13] it was -4.94 (inactive); in assay [14] it was -0.246 (inactive); in assay [15], 0.267 (inactive). In addition, the composite z-score in assay [4] was 0.229 (inactive); in assay [10] it was 0.52; in [11], 1.04 (inactive); in the assay with XIP peptide (Xip251-270), 0.866.
As for `CC(=O)NCCCC[C@@H]1NC(=O)[C@@H]2C[C@H](C(=O)NCCCCCC[N+](C)(C)C)[C@H](c3ccc(O)cc3)N2C1=O`, the z-score is -0.793 in assay [1]; 0.857 (inactive) in assay [2]; -0.471 (inactive) in assay [3]; -0.807 (inactive) in assay [5]; 0.0885 (inactive) in assay [6]; -0.241 (inactive) in assay [7]. The z-score in assay [8] was -0.229 (inactive); in assay [9] it was -0.854; in assay [12], 1.12; in assay [13], -2.45 (inactive); in [14], 0.956 (inactive); in assay [15], 0.817 (inactive). The composite z-score in assay [4] is -1.24 (inactive); in [10], 0.123; in assay [11] it was 0.0817 (inactive); with XIP peptide (Xip251-270) it was 0.846.
Regarding `[N-]=[N+]=NCc1ccccc1C[C@]1(C(=O)O)COC(c2ccc(OCCCO)cc2)=N1`, the z-score in [1] was 0.24; in assay [2], 0.59 (inactive); in [3] it was -0.591 (inactive); in [5] it was 0.37 (inactive); in assay [6], -0.163 (inactive); in assay [7], -0.149 (inactive). In addition, the z-score in assay [8] was -0.0558 (inactive); in assay [9], -0.279; in assay [12], 1.24; in [13], -3.85 (inactive); in assay [14], 0.0203 (inactive); in assay [15] it was -0.313 (inactive). The composite z-score in assay [4] is 1.54 (inactive); in assay [10] it was -0.445; in [11] it was -0.4 (inactive); in the assay with XIP peptide (Xip251-270), 0.264.
`COCCOC(=O)N1C(=O)[C@@]2(c3cc(C#CCNC(N)=O)ccc31)[C@H](C(=O)NC[C@H](O)c1ccccc1)[C@H]1C(=O)O[C@H](c3ccccc3)[C@H](c3ccccc3)N1[C@@H]2c1ccc(OCCO)cc1`: the z-score was 0.774 in [1]; 2 (inactive) in assay [2]; -0.118 (inactive) in [3]; 2.28 (inactive) in [5]; 2.87 (inactive) in assay [6]; -0.0238 (inactive) in [7]. In addition, the z-score in assay [8] was -0.63 (inactive); in assay [9] it was 0.381; in assay [12], -0.188; in assay [13] it was -1.46 (inactive); in [14] it was -0.214 (inactive); in [15], -0.23 (inactive). Moreover, the composite z-score was 1.14 (inactive) in [4], 0.135 in assay [10], 0.561 (inactive) in assay [11] and 0.785 with XIP peptide (Xip251-270).
Turning to `COC(=O)[C@@]1(CCC(=O)OC(C)(C)C)N=C(c2ccc(OCCCO)cc2)O[C@H]1c1ccccc1CN=[N+]=[N-]`, the z-score was 0.118 in [1]; 0.696 (inactive) in assay [2]; -1.79 (inactive) in assay [3]; 0.563 (inactive) in assay [5]; 1.56 (inactive) in assay [6]; 0.224 (inactive) in assay [7]. The z-score in assay [8] is -0.0915 (inactive); in assay [9], -2.11; in assay [12] it was -2.27; in assay [13], -1.11 (inactive); in assay [14], -0.25 (inactive); in assay [15], 0.0025 (inactive). Besides, the composite z-score in [4] was 0.507 (inactive); in assay [10] it was 0.165; in [11], 1.63 (inactive); in the assay with XIP peptide (Xip251-270), 0.512.
For the compound `CN(C)CCCCNC(=O)[C@H]1C[C@H]2C(=O)N[C@@H](Cc3ccccc3)C(=O)N2[C@H]1c1cccc(OCCO)c1`, the z-score was 1.36 in assay [1]; -0.456 (inactive) in [2]; 1.38 (inactive) in [3]; -0.254 (inactive) in assay [5]; -0.372 (inactive) in [6]; 0.553 (inactive) in assay [7]. Further, the z-score in assay [8] is 0.862 (inactive); in assay [9] it was 1.06; in assay [12], -0.0613; in [13], -3.06 (inactive); in assay [14], -0.826 (inactive); in assay [15], -0.851 (inactive). For the same compound, the composite z-score was 0.65 (inactive) in assay [4], 0.0512 in assay [10], -0.0743 (inactive) in assay [11] and -0.0022 with XIP peptide (Xip251-270).

These data come from PubChem BioAssay.
